# Literature values as cited in PubChem BioAssay AID977611.
# In all, about 3,900 compounds went through this assay and about 3,900 (100%) were called active. No cut-off is given here; in the data, nearly all actives have Kd up to about 4200 µM. So high a share suggests a set chosen from earlier hits. The list shows a part of the results. Starred links: 1 amine or outer side, 2 acyl side, 3 side chain; linkers in the order of their positions; H or OH if unused. *1 amine or outer side, *2 acyl side, *3 side chain or, on linkers, in order; H or OH if unused. Where a SMILES comes first, the peptide text is derived from it. Non-standard residues stand in square brackets, D forms with d. Square brackets hold non-standard residues; d marks the D form. Residues, ends and D or L forms follow the SMILES beside them. Peptide text beside a SMILES is read from it. [ ]: non-standard residue; d: D form. ξ: configuration not given here. X1 = O=C([C@H](Cc1ccc(O[P+](O)(O)O)cc1)N[*:1])[*:2]; Thr(P(OH)3+) = C[C@@H](O[P+](O)(O)O)[C@H](N)C(=O)O; Orn(CH(NH2)2) = NC(N)NCCC[C@H](N)C(=O)O; ξE = NC(CCC(=O)O)C(=O)O
# Assay: PubChem AID 977611
# Settings: PDB protein-ligand complexes, literature Kd
compound,measurement,setting,value
O=C1C=C(O)C=CC1S(=O)(=O)n1cc2ccc(O)cc2c1 (stereo not drawn),Kd,PDB entry 4mpe,426 nM (active)
C/C(O)=[N+](/O)CCC[C@@H]1NC(=O)CNC(=O)CNC(=O)CNC(=O)C(CCCN(O)C(C)O)NC(=O)[C@H](CCCN(O)C(C)O)NC1=O.[Fe] (stereo partly drawn),Kd,"protein: Iron-compound ABC transporter, iron compound-binding protein, PDB entry 4hmq",5.8 nM (active)
H-LLPTLPKLPSL-OH,Kd,"protein: Ankyrin Repeat Domains of Human ANKRA2, PDB entry 3v2x",4500 nM (active)
H-APTLPKLPSLS-OH,Kd,"protein: Ankyrin Repeat Domains of Human ANKRA2, PDB entry 3v2o",4900 nM (active)
C[C@@H](O)[C@H](N)C(=O)N[C@@H](CCCNC(N)N)C(=O)N[C@@H](CO)C(=O)N[C@@H](CCCCN)C(=O)N[C@@H](Cc1ccccc1)C(=O)N[C@@H](Cc1ccccc1)C(=O)N[C@@H](CC(N)=O)C(=O)O (H-T[Orn(CH(NH2)2)]SKFFN-OH),Kd,"protein: C-terminal domain of the Saccharomyces cerevisiae MUTL alpha (MLH1/PMS1) heterodimer, PDB entry 4fmo",2940 nM (active)
CC(=O)N[C@H](C(=O)N[C@@H](CCCNC(N)N)C(=O)N[C@@H](CO)C(=O)N[C@@H](CCCCN)C(=O)N[C@@H](Cc1ccc(O)cc1)C(=O)N[C@@H](Cc1ccccc1)C(=O)N[C@@H](CCCCN)C(=O)O)C(C)C (Ac-V[Orn(CH(NH2)2)]SKYFK-OH),Kd,"protein: C-terminal domain of the Saccharomyces cerevisiae MUTL alpha (MLH1/PMS1) heterodimer, PDB entry 4fmn",750 nM (active)
H-HPVGDADYFEY-OH,Kd,"protein: LA class I histocompatibility antigen, B-35 alpha chain HLA-B 35:01, PDB entry 4pr5",2200 nM (active)
same,Kd,"protein: MHC class I antigen HLA-B 35:08, PDB entry 4prd",25400 nM (active)
same,Kd,"protein: MHC class I antigen-Beta-2-microglobulin, PDB entry 4prh",25400 nM (active)
CC(C)C[C@H](NC(=O)[C@H](C)NC(=O)[C@H](CCC(=O)O)NC(=O)[C@H](CC(=O)O)NC(=O)[C@H](Cc1ccc(O)cc1)NC(=O)[C@H](CO)NC(=O)[C@@H]1CCCN1C(=O)[C@H](CC(C)C)NC(=O)CNC(=O)[C@@H](N)[C@@H](C)O)C(=O)N[C@@H](Cc1cnc[nH]1)C(=O)O (H-TGLPSYDEALH-OH),Kd,"protein: E3 ubiquitin-protein ligase NEDD4, PDB entry 2ez5",3000 nM (active)
H-DADTLLHFATESTPD-OH,Kd,"protein: Beta-catenin-interacting protein 1, PDB entry 1t08",3100 nM (active)
CC(=O)N[C@@H](Cc1cnc[nH]1)C(=O)N[C@@H](CO)C(=O)N[C@@H](CCCCN)C(=O)N[C@@H](Cc1ccc(O)cc1)C(=O)N1CCC[C@H]1C(=O)N[C@@H](CC(C)C)C(=O)N1CCC[C@H]1C(=O)N1CCC[C@H]1C(=O)N[C@@H](CC(C)C)C(=O)N1CCC[C@H]1C(=O)N[C@@H](CO)C(=O)N[C@@H](CC(C)C)C(N)=O (Ac-HSKYPLPPLPSL-NH2),Kd,"protein: Tyrosine-protein kinase HCK, PDB entry 2oi3",230 nM (active)
CC(C)C[C@H](NC(=O)[C@H](CC(=O)O)NC(=O)[C@H](Cc1ccc(O)cc1)NC(=O)[C@H](CC(C)C)NC(=O)[C@H](CCC(=O)O)NC(=O)[C@H](Cc1cnc[nH]1)NC(=O)[C@H](CC(C)C)NC(=O)[C@@H](NC(=O)[C@@H]1CCCN1C(=O)[C@@H]1CCCN1)[C@@H](C)O)C(=O)O (H-PPTLHELYDL-OH),Kd,"protein: Retinoblastoma-associated protein, PDB entry 2r7g",900 nM (active)
H-HPVGEADYFEY-OH,Kd,"protein: MHC class I antigen-Beta-2-microglobulin, PDB entry 4pri",93200 nM (active)
H-ANPHGAARAEVY-OH,Kd,"protein: WD repeat-containing protein 5, WDR5, PDB entry 4erz",88 nM (active)
H-EPPLNPHGSARAEVHA-OH,Kd,"protein: WD repeat-containing protein 5, WDR5, PDB entry 4esg",2760 nM (active)
H-HPVAEADYFEY-OH,Kd,"protein: HLA class I histocompatibility antigen, B-35 alpha chain, PDB entry 4prn",2200 nM (active)
same,Kd,"protein: MHC class I antigen HLA-B 35:08, PDB entry 4prb",132000 nM (active)
H-HPVGQADYFEY-OH,Kd,"protein: LA class I histocompatibility antigen, B-35 alpha chain HLA-B 35:011, PDB entry 4pra",2200 nM (active)
same,Kd,"protein: MHC class I antigen HLA-B 35:08, PDB entry 4pre",181000 nM (active)
same,Kd,"protein: MHC class I antigen-Beta-2-microglobulin, PDB entry 4prp",2200 nM (active)
H-TLVSMPPLPGLDLAGS-OH,Kd,"protein: Ankyrin Repeat Domains of Human DNA-binding protein RFXANK, PDB entry 3v30",184000 nM (active)
CC[C@H](C)[C@H](NC(=O)[C@H](Cc1ccc(O)cc1)NC(=O)[C@@H](N)C(C)C)C(=O)N[C@@H](Cc1cnc[nH]1)C(=O)N1CCC[C@H]1C(=O)N[C@@H](Cc1ccccc1)C(=O)O,Kd,"protein: Aminopeptidase N, PDB entry 4fys",15000 nM (active)
COc1cc(NC(=O)C[C@@]2(C)C[C@H](c3cccc(Cl)c3)[C@@H](c3ccc(Cl)c(F)c3)N([C@H](CS(=O)(=O)C(C)(C)C)C3CC3)C2=O)ccc1C(=O)O,Kd,"protein: E3 ubiquitin-protein ligase Mdm2, PDB entry 4wt2",0.038 nM (active)
CSCC[C@H](NC(=O)[C@H](CC(C)C)NC(=O)[C@H](CCCNC(N)N)NC(=O)[C@@H](N)CC(N)=O)C(=O)N[C@@H](CC(C)C)C(=O)N[C@H](C(=O)NCC(=O)O)[C@@H](C)O (H-N[Orn(CH(NH2)2)]LMLTG-OH),Kd,"protein: Chaperone protein DnaK, PDB entry 4ezx",1600 nM (active)
CC(C)C[C@H](NC(=O)[C@H](CC(C)C)NC(=O)[C@H](CCCNC(N)N)NC(=O)[C@@H](N)CC(N)=O)C(=O)N[C@@H](CC(C)C)C(=O)N[C@H](C(=O)NCC(=O)O)[C@@H](C)O,Kd,"protein: Chaperone protein DnaK, PDB entry 4ezw",1000 nM (active)
COc1cc(OC)c2c(=O)[nH]c(-c3cc(C)c(O)c(C)c3)nc2c1,Kd,"protein: Bromodomain-containing protein 2, PDB entry 4mr5",251 nM (active)
same,Kd,"protein: Bromodomain-containing protein 4, PDB entry 4mr3",1140 nM (active)
COc1ccc(Nc2nc3cc(C(=O)O)ccc3n2Cc2ccccc2C(F)(F)F)cc1F,Kd,"protein: KINESIN-LIKE PROTEIN KIF11, PDB entry 3zcw",650 nM (active)
CC(C)C[C@H](NC(=O)[C@H](CC(N)=O)NC(=O)[C@@H](N)CCCNC(N)N)C(=O)N[C@@H](Cc1ccccc1)C(=O)NCC(=O)N1CCC[C@H]1C(=O)O (H-[Orn(CH(NH2)2)]NLFGP-OH),Kd,"protein: phospho-CDK2/cyclin A, PDB entry 1h27",2500 nM (active)
C[C@@H](O)[C@H](N)C(=O)N[C@@H](CC(N)=O)C(=O)N[C@@H](CCC(=O)O)C(=O)N[C@@H](Cc1ccc(O[P+](O)(O)O)cc1)C(=O)N[C@H](C(=O)N[C@@H](CCC(=O)O)C(=O)NCC(=O)N1CCC[C@H]1C(=O)N[C@H](C(=O)O)[C@@H](C)O)[C@@H](C)O (H-TNE[X1]TEGPT-OH),Kd,"protein: E3 ubiquitin-protein ligase CBL, PDB entry 3bum",320 nM (active)
C[C@@H](O)[C@H](NC(=O)[C@H](CC(N)=O)NC(=O)[C@@H](N)CCCNC(N)N)C(=O)N[C@@H](CC(N)=O)C(=O)N[C@@H](CCC(=O)O)C(=O)N[C@@H](Cc1ccc(O[P+](O)(O)O)cc1)C(=O)N[C@H](C(=O)N[C@@H](CCC(=O)O)C(=O)NCC(=O)N1CCC[C@H]1C(=O)O)[C@@H](C)O[P+](O)(O)O (H-[Orn(CH(NH2)2)]NTNE[X1][Thr(P(OH)3+)]EGP-OH),Kd,"protein: E3 ubiquitin-protein ligase CBL c-Cbl TKB domain, PDB entry 3ob1",3830 nM (active)
CC(C)C[C@H](NC(=O)[C@H](CS)NC(=O)[C@H](CCC(=O)O)NC(=O)[C@H](Cc1ccc(O)cc1)NC(=O)CNC(=O)[C@H](Cc1ccc(O)cc1)NC(=O)C(CCC(=O)O)NC(=O)[C@H](CCC(=O)O)NC(=O)[C@@H](N)CC(=O)O)C(=O)N[C@@H](CC(=O)O)C(=O)O (stereo partly drawn) (H-DE[ξE]YGYECLD-OH),Kd,"protein: AP-2 complex subunit mu-1, PDB entry 2pr9",42.2 nM (active)
CC(C)C[C@H](NC(=O)[C@@H](N)CC(=O)O)C(=O)N[C@@H](Cc1ccc(O)cc1)C(=O)NCC(=O)O (H-DLYG-OH),Kd,"protein: E3 ubiquitin-protein ligase RNF31 HOIP PUB Domain, PDB entry 4p0a",30300 nM (active)
CC(C)=CCNc1ncnc2c1ncn2[C@@H]1O[C@H](CO[P+](O)(O)O)[C@@H](O)[C@H]1O,Kd,"protein: 2'-deoxynucleoside 5'-phosphate N-hydrolase 1, DNPH1 (RCL), PDB entry 4kxm",2600 nM (active)
O[C@@H]1[C@H](O)[C@@H](CO[P+](O)(O)O)O[C@H]1n1cnc2c(NCc3ccco3)ncnc21,Kd,"protein: 2'-deoxynucleoside 5'-phosphate N-hydrolase 1, DNPH1 (RCL), PDB entry 4kxn",800 nM (active)
CCc1cn([C@@H]2O[C@H](CO)[C@@H](O)[C@H]2O)c2ncnc(N)c12,Kd,"protein: Adenosine kinase ADK, PDB entry 4pvv",330 nM (active)
CNc1ncnc2c1ncn2[C@@H]1O[C@H](CO)[C@@H](O)[C@H]1O,Kd,"protein: YTH domain-containing family protein 2 YTH-YTHDF2, PDB entry 4rdn",1200 nM (active)
